The record followed here is PubChem BioAssay AID743330 (NMMLSC, 2014).

By EC50 is commonly meant the midpoint of the concentration-response curve.

Structures are written as SMILES. Calls of active or inactive are those of the source. No rule for the calls is given here.

This assay relates to Cdc42 mutant. The assay is described as follows: GTPase panel EC50 shift with labeled GTP level, profiling panel, mechanism study, biochemical, four GTPases, bead flow cytometry (AID 743330). Conditions: bead-based flow cytometry, fluorescent GTP binding to GTPases. On the technique in general: A flow cytometer gives signals particle by particle.

For `CC1(C)Cc2c(sc(NC(=S)NC(=O)c3ccc(F)cc3)c2C(=O)O)CO1`, the EC50 is 0.054 µM (active).
The result for `CCC1(C)Cc2c(sc(NC(=S)NC(=O)c3ccccc3)c2C(=O)O)CO1` (configuration not stated) reads 0.004 µM (active).
